From the supplement of paper PMC11732987, “Enantioselective OTUD7B fragment discovery through chemoproteomics screening and high-throughput optimisation” (Communications Chemistry, 2025)

Experiments:
Experiment in all cases: log2 ratio of Biotin-Ahx-Ub-VS probe labelling (fragment/DMSO); higher = less target engagement (more negative = stronger competition), active = hit call of the paper (q ≤ 0.05, log2 ratio ≤ -1)
Details in all cases: compound concentration: 200 uM; treatment time: 3 h
[1] = biological target: T1, OTUD6B (UniProt Q8N6M0)
T1 sequence (whole entry): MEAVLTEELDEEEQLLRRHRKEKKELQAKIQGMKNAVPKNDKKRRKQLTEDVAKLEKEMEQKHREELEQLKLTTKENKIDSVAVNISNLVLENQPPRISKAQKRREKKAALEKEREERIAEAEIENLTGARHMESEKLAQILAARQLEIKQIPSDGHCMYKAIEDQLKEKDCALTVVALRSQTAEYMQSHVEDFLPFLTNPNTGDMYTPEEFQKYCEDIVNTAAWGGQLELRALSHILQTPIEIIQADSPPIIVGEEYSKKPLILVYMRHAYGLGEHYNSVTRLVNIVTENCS
How it was run: (§1)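 Average log2 ratios of fragment over vehicle were obtained by unpaired t-test from global-median-normalised Spectronaut label-free quantities. Proteins with ≥2 unique peptides were included. HEK293T lysate (495 µg per sample) was treated in triplicate with fragment at 200 µM or vehicle for 3 h, then with Biotin-Ahx-Ub-VS at 0.5 µM final for 1 h, and labelled DUBs were NeutrAvidin-enriched and run by diaPASEF LC-MS/MS.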

[2] = biological target: T2, OTUD7B (UniProt Q6GQQ9)
T2 sequence (whole entry): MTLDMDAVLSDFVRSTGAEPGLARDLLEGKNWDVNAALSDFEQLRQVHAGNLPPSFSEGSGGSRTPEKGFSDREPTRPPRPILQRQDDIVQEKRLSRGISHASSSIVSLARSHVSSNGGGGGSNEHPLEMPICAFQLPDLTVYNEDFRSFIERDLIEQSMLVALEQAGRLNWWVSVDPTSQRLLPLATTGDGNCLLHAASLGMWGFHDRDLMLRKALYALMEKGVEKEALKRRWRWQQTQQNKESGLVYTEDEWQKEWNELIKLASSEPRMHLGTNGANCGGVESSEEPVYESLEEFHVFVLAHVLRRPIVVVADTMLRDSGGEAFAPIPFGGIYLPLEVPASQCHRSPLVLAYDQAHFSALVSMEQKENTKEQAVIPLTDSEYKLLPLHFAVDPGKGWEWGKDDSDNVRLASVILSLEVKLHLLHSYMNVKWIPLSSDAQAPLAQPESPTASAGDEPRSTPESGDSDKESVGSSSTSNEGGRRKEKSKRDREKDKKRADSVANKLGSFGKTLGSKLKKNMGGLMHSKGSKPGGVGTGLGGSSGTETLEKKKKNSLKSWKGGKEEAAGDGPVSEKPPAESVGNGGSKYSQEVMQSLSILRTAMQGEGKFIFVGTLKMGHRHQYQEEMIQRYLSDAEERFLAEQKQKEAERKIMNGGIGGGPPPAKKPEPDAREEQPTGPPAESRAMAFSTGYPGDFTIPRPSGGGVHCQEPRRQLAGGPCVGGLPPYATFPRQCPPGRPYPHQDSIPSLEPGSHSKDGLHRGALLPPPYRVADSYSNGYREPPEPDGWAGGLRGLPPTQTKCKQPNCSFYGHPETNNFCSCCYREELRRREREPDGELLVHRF
How it was run: as §1

[3] = biological target: PRPF8 (UniProt Q6P2Q9)
How it was run: as §1

[4] = biological target: T3, PSMD7 (UniProt P51665)
T3 sequence (whole entry): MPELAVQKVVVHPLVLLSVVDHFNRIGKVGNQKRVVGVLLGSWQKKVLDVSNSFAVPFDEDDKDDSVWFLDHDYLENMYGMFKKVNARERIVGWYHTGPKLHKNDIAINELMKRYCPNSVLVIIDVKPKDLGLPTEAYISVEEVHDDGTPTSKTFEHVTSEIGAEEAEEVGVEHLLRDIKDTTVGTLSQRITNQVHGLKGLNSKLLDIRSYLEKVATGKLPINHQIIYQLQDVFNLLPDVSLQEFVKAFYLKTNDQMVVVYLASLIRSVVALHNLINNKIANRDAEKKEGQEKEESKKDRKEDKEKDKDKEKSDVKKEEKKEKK
How it was run: as §1

[5] = biological target: UCHL1 (UniProt P09936)
How it was run: as §1

[6] = biological target: T4, UCHL3 (UniProt P15374)
T4 sequence (whole entry): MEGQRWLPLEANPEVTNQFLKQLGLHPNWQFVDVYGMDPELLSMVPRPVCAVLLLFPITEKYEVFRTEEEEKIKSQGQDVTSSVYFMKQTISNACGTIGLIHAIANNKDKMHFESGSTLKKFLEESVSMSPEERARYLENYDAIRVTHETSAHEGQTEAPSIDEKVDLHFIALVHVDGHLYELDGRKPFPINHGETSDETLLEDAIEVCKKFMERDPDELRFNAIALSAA
How it was run: as §1

[7] = biological target: T5, UCHL5 (UniProt Q9Y5K5)
T5 sequence (whole entry): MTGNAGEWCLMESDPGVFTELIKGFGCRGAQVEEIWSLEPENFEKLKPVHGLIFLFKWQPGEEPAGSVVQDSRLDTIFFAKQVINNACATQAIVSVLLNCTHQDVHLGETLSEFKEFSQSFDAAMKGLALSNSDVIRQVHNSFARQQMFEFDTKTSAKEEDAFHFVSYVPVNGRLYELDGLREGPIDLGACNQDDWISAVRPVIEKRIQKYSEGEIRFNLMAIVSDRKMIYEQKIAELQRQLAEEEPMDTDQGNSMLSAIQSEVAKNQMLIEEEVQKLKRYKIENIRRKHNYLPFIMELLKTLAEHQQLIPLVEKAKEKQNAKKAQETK
How it was run: as §1

[8] = biological target: USP10 (UniProt Q14694)
How it was run: as §1

[9] = biological target: T6, USP15 (UniProt Q9Y4E8)
T6 sequence (whole entry): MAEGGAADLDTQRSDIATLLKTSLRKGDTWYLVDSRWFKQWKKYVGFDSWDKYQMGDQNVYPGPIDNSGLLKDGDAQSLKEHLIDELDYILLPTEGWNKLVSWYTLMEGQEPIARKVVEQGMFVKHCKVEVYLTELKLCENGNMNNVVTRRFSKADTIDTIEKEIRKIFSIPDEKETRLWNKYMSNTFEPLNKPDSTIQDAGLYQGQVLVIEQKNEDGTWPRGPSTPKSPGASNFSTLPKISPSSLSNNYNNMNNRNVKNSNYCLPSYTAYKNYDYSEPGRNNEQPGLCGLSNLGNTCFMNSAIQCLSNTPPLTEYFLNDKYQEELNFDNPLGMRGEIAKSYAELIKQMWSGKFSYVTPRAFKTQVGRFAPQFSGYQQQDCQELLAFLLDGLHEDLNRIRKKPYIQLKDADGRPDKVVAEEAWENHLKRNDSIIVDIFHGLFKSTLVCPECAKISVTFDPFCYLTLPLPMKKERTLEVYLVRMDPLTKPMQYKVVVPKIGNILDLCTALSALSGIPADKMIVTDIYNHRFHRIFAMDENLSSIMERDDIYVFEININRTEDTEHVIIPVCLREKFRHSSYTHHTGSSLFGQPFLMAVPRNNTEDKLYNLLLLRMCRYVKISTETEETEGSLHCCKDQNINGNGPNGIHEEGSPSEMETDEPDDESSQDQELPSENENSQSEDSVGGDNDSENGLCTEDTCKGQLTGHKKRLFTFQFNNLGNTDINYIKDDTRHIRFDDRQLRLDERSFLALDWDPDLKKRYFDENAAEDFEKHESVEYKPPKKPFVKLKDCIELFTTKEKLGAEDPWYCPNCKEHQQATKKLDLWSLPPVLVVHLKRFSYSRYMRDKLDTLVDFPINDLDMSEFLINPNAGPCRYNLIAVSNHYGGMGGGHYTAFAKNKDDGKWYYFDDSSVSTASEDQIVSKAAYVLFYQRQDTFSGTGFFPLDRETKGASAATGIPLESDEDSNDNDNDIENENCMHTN
How it was run: as §1

[10] = biological target: USP16 (UniProt Q9Y5T5)
How it was run: as §1

Measured: log2 ratio of Biotin-Ahx-Ub-VS probe labelling

UCHL1, sequence (P09936 whole entry, looked up): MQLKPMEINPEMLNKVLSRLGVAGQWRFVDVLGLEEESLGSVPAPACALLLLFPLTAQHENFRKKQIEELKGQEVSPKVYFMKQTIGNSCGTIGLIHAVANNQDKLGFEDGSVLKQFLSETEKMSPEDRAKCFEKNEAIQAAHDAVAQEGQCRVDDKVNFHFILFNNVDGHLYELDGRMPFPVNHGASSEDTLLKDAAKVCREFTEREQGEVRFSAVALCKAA
USP10, sequence (Q14694 whole entry): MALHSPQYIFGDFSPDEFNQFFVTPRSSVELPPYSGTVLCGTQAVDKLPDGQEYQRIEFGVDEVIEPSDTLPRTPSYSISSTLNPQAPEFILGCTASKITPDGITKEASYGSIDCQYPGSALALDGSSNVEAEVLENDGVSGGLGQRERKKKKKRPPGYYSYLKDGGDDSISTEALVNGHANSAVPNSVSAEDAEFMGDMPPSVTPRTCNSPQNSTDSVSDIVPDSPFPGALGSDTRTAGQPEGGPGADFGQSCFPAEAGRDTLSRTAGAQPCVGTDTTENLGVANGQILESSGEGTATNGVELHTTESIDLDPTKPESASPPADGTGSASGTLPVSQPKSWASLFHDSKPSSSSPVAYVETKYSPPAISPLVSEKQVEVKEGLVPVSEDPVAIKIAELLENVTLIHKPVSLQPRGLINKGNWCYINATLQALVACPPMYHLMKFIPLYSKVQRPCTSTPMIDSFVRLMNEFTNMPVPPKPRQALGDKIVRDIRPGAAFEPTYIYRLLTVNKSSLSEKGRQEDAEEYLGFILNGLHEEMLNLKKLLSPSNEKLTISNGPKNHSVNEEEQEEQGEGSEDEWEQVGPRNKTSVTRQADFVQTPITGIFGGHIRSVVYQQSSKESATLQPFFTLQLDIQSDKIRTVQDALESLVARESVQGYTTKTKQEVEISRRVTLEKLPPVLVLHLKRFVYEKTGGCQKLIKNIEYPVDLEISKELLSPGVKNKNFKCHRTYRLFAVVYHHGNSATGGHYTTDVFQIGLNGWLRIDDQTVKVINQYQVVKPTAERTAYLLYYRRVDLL
USP16, sequence (Q9Y5T5 whole entry, looked up): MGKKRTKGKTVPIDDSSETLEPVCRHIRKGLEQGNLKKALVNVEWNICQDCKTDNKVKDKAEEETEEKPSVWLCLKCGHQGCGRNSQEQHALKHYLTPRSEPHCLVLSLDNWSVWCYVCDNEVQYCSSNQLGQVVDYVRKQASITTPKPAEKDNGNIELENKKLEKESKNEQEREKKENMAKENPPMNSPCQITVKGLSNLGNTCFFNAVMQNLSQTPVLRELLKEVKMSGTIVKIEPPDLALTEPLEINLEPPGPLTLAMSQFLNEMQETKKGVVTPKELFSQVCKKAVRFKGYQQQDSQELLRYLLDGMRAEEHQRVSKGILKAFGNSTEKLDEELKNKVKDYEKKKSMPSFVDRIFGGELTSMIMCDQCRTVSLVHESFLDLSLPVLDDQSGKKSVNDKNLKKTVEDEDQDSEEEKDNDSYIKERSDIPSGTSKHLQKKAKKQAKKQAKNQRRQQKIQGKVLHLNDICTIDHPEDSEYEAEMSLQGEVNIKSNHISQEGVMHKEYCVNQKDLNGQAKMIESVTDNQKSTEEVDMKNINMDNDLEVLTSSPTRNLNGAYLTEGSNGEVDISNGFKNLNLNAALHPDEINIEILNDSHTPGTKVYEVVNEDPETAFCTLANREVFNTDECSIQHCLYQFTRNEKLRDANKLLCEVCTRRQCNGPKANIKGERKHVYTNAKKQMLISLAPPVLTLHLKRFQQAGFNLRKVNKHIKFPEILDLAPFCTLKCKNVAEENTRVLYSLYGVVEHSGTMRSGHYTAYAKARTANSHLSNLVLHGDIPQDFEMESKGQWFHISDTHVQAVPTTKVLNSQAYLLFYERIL

O=C(CCl)N1CCC(O)(Cc2ccc(F)cc2)C1 (stereo not given)
inactive: [1] 0.0617 | [2] -0.082 | [3] -0.0432 | [4] -0.209 | [6] 0.0281 | [7] 0.116 | [8] -0.309 | [9] -0.149 | [10] 0.246
active: [5] -1.12
